Measurements taken from PubChem BioAssay AID463173 (ICCB-Longwood Screening Facility, Harvard Medical School, 2010).
Among all 52,000 compounds or so, about 4,300 (8.3%) were called active. This excerpt belongs to a sample that is enriched for actives. Values without a mark were called inactive. Rule as the data show it: active = survival mostly below about 52% (no sharp cut-off); inactive = mostly above about 56%.

The compounds below were run on DeltatarO mutant (assay: S. aureus survival, RN4220 and DeltatarO strains – OD600, teichoic acid synthesis inhibitors, primary screen (AID 463173)). Details: S. aureus RN4220 wild type/DeltatarO growth, OD600, 18 h, hits give low values, screened at 18.75 µg/mL (by protocol).

| SMILES | survival |
| --- | --- |
| COc1cc(OC)c(NC(=O)Nc2ccccc2OCc2cc(=O)n3cc(C)ccc3n2)cc1Cl | 103% |
| Cc1cc(Nc2cccc(C(F)(F)F)c2)nc2ccc(NC(=O)c3ccc(N(C)C)cc3)cc12 | 55% |
| O=c1[nH]c(SCc2ccc(F)cc2)nc2c1CCCC2 | 63% (active) |
| COCCN(C(=O)c1ccco1)c1nnc(-c2ccc(F)cc2)s1 | 58% |
| O=C(NCc1ccc2c(c1)CCN2C(=O)c1ccc(Cl)cc1)c1cccc(F)c1 | 61% |
| COc1ccc(-c2nc3scc(CCNS(=O)(=O)c4c(C)cc(C)cc4C)n3n2)cc1OC | 85% |
| Cc1cccc(Cn2cc(C(=O)Nc3cc(F)ccc3F)ccc2=O)c1 | 74% |
| COc1ccc(C(=O)Nc2cc(-c3nc4ncccc4o3)ccc2C)cc1Br | 40% (active) |
| Cc1ccc(C)c(Cn2c3ccccc3c3cnn(CC(=O)NCC(C)c4ccccc4)c(=O)c32)c1 (stereo not given) | 72% |
| CCCCOC(=O)c1ccc(OC(=O)c2sc3ncn(Cc4ccccc4Cl)c(=O)c3c2C)cc1 | 90% |
| COc1cc(C(CC(=O)Nc2ccc(C)c(F)c2)N2Cc3ccccc3C2=O)cc(OC)c1OC (stereo not given) | 93% |
| CCOc1ccc(NC(=O)c2ccc(F)c(S(=O)(=O)N(Cc3ccc(C(=O)OC)cc3)Cc3ccc(OC)c(OC)c3)c2)cc1 | 47% (active) |
| COCCCNC(=O)CS(=O)Cc1nc(-c2cccc(C)c2)oc1C (stereo not given) | 90% |
| CS(=O)(=O)Nc1ccccc1C(=O)O | 81% |
| CSc1ncc(C(=O)Nc2ccccc2C(=O)c2ccccc2)c(C)n1 | 64% |
| COc1ccc(-c2cc(C(=O)Oc3cccc(C)c3)c3cc(C)ccc3n2)cc1 | 13% (active) |
| CCc1ccc(-n2c(=O)c3c4c(sc3n(CC(=O)c3ccc(Cl)cc3)c2=O)CCC4)cc1 | 142% |
| Cc1ccc(NC(=O)C2CCCN(S(=O)(=O)c3cccc4nsnc34)C2)c(C)c1 (stereo not given) | 83% |
| COc1ccc(NC(=O)CN2CCN(Cc3ccccc3Cl)S2(=O)=O)cc1Cl | 41% |
| O=C(Cn1c(C(=O)NCc2ccco2)cc2sccc21)c1ccccc1 | 92% |
| COC(=O)c1cc2sccc2n1Cc1nc(-c2ccc(C)cc2)oc1C | 28% (active) |
| COc1ccc(C(=O)CN2CCN(S(=O)(=O)c3ccc(C(C)C)cc3)CC2)cc1 | 81% |

| SMILES | survival |
| --- | --- |
| CNS(=O)(=O)c1ccc(NC(=O)c2cnn3c(C(F)F)cc(-c4ccccc4)nc23)cc1 | 66% |
| CCN1C(=C(C#N)C#N)C=Cc2cc(C)ccc21 | 70% |
| CCSC1=C(C#N)C2(CCCCC2)C(C#N)=C(N)N1 | 68% |
| Cc1ccc(Cl)cc1-n1nnc(-c2nc(-c3ccc4c(c3)OCO4)no2)c1C | 122% |
| Cc1ccc(S(=O)(=O)c2nc(-c3ccco3)oc2SCc2ccc(F)cc2)cc1 | 66% |
| Cc1ccc(S(=O)(=O)NCC(c2ccc(N(C)C)cc2)N2CCOCC2)cc1 (stereo not given) | 57% |
| Cc1cc(C)cc(Nc2cc(C(=O)NC3CCCCC3)c3ccccc3n2)c1 | 116% |
| COc1ccccc1Nc1nc(-c2ccccc2F)nc2ccccc12 | 73% |
| O=C1CN(C(=O)COc2ccc(Cl)cc2Cl)C(c2ccccc2)c2cc(F)ccc2N1 (stereo not given) | 88% |
| Cc1oc2ncnc(N3CCOCC3)c2c1C(=O)Nc1ccc(Br)cc1F | 135% |
| COc1ccc(Nc2ncc3c(n2)CCN(Cc2ccccc2C)C3)c(OC)c1 | 91% |
| CCc1ccc(Cn2c(CNS(=O)(=O)c3ccc(Cl)s3)nc3cccnc32)cc1 | 66% |
| CCN(CC)c1ccc2cc(C(=O)Nc3cccc(OC)c3)c(=O)oc2c1 | 75% |
| C=CCc1cccc2cc(-c3nc4ccc(C)cc4[nH]3)c(=O)oc12 | 0% (active) |
| Cc1nn(-c2ccccc2)c(OC(=O)C(C)C)c1Sc1ccccc1 | 48% |
| COc1cc(-c2noc(CCC(=O)Nc3cc(C)ccc3C)n2)cc(OC)c1OC | 81% |
| Cc1ccc(Cn2cc(S(=O)(=O)c3ccc(Cl)cc3)c(=O)c3cc4c(cc32)OCO4)cc1 | 77% |
| CCCCN(C)C(=O)c1ccc2c(c1)N(Cc1cccc(Cl)c1)C(=O)c1ccccc1S2=O (stereo not given) | 99% |
| Cc1cccc(-n2c(SCc3nc(-c4ccccc4C)no3)nnc2-c2ccccc2)c1 | 74% |
| O=C(CCn1c(=O)c2cccn2c2cccnc21)N1CCN(c2ccc(Cl)cc2)CC1 | 53% |
| CC(C)N(Cc1ccccc1)C(=O)CCS(=O)(=O)c1cc2c(cc1Cl)NC(=O)CO2 | 103% |
| Cc1ccc(C)c(-c2ccc(=O)n(Cc3ccc(F)cc3Cl)n2)c1 | 32% (active) |

| SMILES | survival |
| --- | --- |
| COc1ccc(NCc2nc3ccccc3n2CCOc2ccccc2C)cc1 | 32% (active) |
| CCOC(=O)c1[nH]c(C)c(CCC(=O)Nc2ccccc2C(=O)OC)c1C | 77% |
| O=C(CN1CCCN(Cc2ccccc2Cl)S1(=O)=O)Nc1ccc2c(c1)OCCO2 | 67% |
| CSCCC(NS(=O)(=O)c1ccc2c(c1)oc(=O)n2C)C(=O)N1CCN(c2cccc(Cl)c2)CC1 (stereo not given) | 72% |
| CCC(=O)N1c2ccccc2CC1C(=O)N1CCN(c2cccc(Cl)c2)CC1 (stereo not given) | 77% |
| CC1CCN(C(=O)c2c(NC(=O)c3ccccc3Cl)sc3c2CCC(C(C)(C)C)C3)CC1 (stereo not given) | 10% (active) |
| Cc1ccc(-c2nn3c(C)nnc3c3ccccc23)cc1S(=O)(=O)NC(C)(C)CO | 74% |
| Cc1ccc(NC(=O)CSc2nc(-c3ccco3)cc(C(F)(F)F)n2)cc1 | 129% |
| CC(C)c1ccc(OCC(=O)Nc2c(C(=O)c3ccc(F)cc3)oc3ccccc23)cc1 | 65% (active) |
| Cc1ccc(S(=O)(=O)c2nc(-c3cccc(Cl)c3)oc2NCc2ccccc2)cc1 | 168% |
| Cc1cc(C)cc(Nc2nc3cc(Cl)c(Cl)cc3nc2-n2nc(C)cc2C)c1 | 89% |
| CCOc1cccc(C2c3c(-c4cc(C)ccc4O)n[nH]c3C(=O)N2Cc2ccco2)c1 (stereo not given) | 8% (active) |
| CCN(C(=O)c1ccco1)c1nnc(Cn2nnc3ccccc32)s1 | 91% |
| CCCCSc1nc(O)c(CCC(C)C)c(=O)[nH]1 | 60% |
| CCc1cccc(OCC(=O)Nc2ccc(S(=O)(=O)Nc3ncccn3)cc2)c1 | 43% (active) |
| COc1ccc(C(=O)Nc2cc(NC(=O)c3ccco3)ccc2OC)cc1Cl | 54% |
| COc1ccc(-c2cn3c(n2)sc2cc(C(=O)Nc4cccc(SC)c4)ccc23)cc1 | 59% |
| Cc1cccc(N2CCN(C(=O)CCc3nnc4n(CC(C)C)c(=O)c5ccccc5n34)CC2)c1C | 74% |
| COCCNC(=O)CN1C(=O)c2cccnc2Oc2ccc(Cl)cc21 | 85% |
| CSc1nn(Cc2ccc(F)cc2)c(N)c1S(=O)(=O)c1ccc(Cl)cc1 | 101% |
| CCC1CN(C(=O)N2CCC(C(=O)NCc3ccc(N(C)C)cc3)CC2)c2ccccc2O1 (stereo not given) | 73% |
